Sampled rows, rich in hits. Any-hit rate of the full collection: about 0.51%.
FMDV RLuc: Primary qHTS Assay for Foot and Mouth Disease Virus Antivirals against NCGC Sytravon and CBC Compound Libraries: Renilla Luciferase Signal | Potency, µM (highest dose often 57.5 µM), inactives show at the highest dose activity change, negative = inhibition, usual class: inhibitors | FMDV replicon cells, Renilla luciferase signal | actives 0.32% (n = 120,000); also: nearly all actives have a fitted effect of over 55% in size
FMDV FLuc: Primary qHTS Assay for Foot and Mouth Disease Virus Antivirals against NCGC Sytravon and CBC Compound Libraries: Firefly Luciferase Signal. FMDV antiviral cell assay, firefly luciferase signal. Potency, µM (top dose mostly 57.5 µM), inactives show top-dose activity change, negative = inhibition, most hits filed as inhibitors. actives 0.23% (n = 120,000). AID 1745856, 2022; also: nearly all actives have a fitted effect of over 60% in size
Numbers without * were called inactive; ? = inconclusive; [ ] = dose if it differs, or a comment. Calls follow the shape of the full dose curve. % is scaled to controls: 0 for no effect and ±100 for the full control effect; potency is read from the fitted curve at half-maximal effect.

SMILES	FMDV RLuc	FMDV FLuc
Cc1ccccc1CNC(=O)CN1C(=O)CCCc2ccccc21	32µM*	114%
O=C(O)c1cc(NCc2ccc(OCc3ccccc3)cc2)ccc1N1CCOCC1	28µM*	?
CCOC(=O)c1cnc2c(Cl)c(Cl)ccc2c1NCCOC(=O)CC	13%	18%
O=C(O)c1cc(NCc2ccccc2OCc2ccccc2)ccc1N1CCOCC1	35%	6%
Cc1ccccc1C(=O)Nc1nc(-c2ccc(Br)cc2)ns1	35µM*	?
CN(C)C(=O)CN1CCCN(C(=O)C2CCN(S(=O)(=O)c3ccc(F)c(Cl)c3)CC2)CC1	-9%	66%
COc1ccc(F)cc1C(=O)/C=C/c1ccc(C#N)cc1	0%	0%
O=C(Nc1ccc(Cl)cc1)Nc1ccc(Cl)c(C(F)(F)F)c1	7.1µM*	?
Cc1ccc(NC(=O)COC(=O)c2ccc3ccccc3n2)c(C)c1	22µM*	?
O=C(Nc1cc(C(F)(F)F)ccc1Cl)C1=C(c2ccccc2)S(=O)(=O)CCO1	-31%	4%
COc1ccc(-c2nc(CS(=O)(=O)CC(=O)NCc3cccnc3)c(C)o2)cc1	6%	13%
O=C(NCc1cccc(Cl)c1)c1cc2ccc3cccnc3c2[nH]1	22%	26%
Nc1nccnc1C(=O)NCc1ccc(OCc2cccc(F)c2)cc1	11µM*	?
O=C(Nc1c(Cl)cccc1Cl)C1=C(c2ccccc2)S(=O)(=O)CCO1	16µM*	?
COc1cc(OC)cc(-c2cc3nc(C)c(CCC(=O)NCc4ccccc4)c(C)n3n2)c1	-12%	?
CC(C)N(C(=O)/C=C/c1ccc([N+](=O)[O-])cc1)C(C)C	11%	131%
COc1ccc(CC(=O)Nc2ccc3nc(Nc4ccc(OC)cc4)cc(C)c3c2)cc1	0%	?
CC(Oc1ccc(Cl)c(Cl)c1)C(=O)NN (configuration not stated)	3%	11%
COC(=O)c1nnn(CC(=O)Nc2ccc(F)cc2F)c1C(=O)OC	-9%	-11%
CCN(CC)CCN1C(=O)C(=O)/C(=C(/O)c2ccc(OCc3cccc(C)c3)cc2)C1c1cccnc1 (configuration not stated)	-9%	60%
COc1ccc(-c2noc(CCCC(=O)Nc3cccc(Cl)c3C)n2)cc1	-12%	-14%
Cc1ccc(NC(=O)C2CCCN2S(=O)(=O)c2ccc3c(c2)CCCC(=O)N3)cc1C (configuration not stated)	28µM*	35µM*
O=C(Cn1cc(/C=C2\NC(=O)N(Cc3ccc([N+](=O)[O-])cc3)C2=O)c2ccccc21)N1CCOCC1	-2%	-5%
CCc1ccc(CN2CCc3nc(N4CCN(c5ccccc5F)CC4)ncc3C2)cc1	-13%	-1%
CC(C)=CC1C(C(=O)NC2CC(C)(C)NC(C)(C)C2)C1(C)C (configuration not stated)	5%	2%
SMILES	FMDV RLuc	FMDV FLuc
O=C(Nc1ccccc1F)C12CC3CC(CC(C3)C1)C2	9%	18%
COc1ccc(C(=O)Nc2ccc(S(=O)(=O)N(Cc3ccccc3)c3ccccc3)cc2)cc1	5µM*	5µM*
Brc1ccc(CN2CCc3nc(N4CCN(c5ncccn5)CC4)ncc3C2)cc1	?	-25%
CC(C)n1c(NC2CCCCC2)nc2c1c(=O)n(C)c(=O)n2C	0%	-7%
O=C(Oc1ccc(F)cc1)c1ccc(-c2nc3ccccc3s2)s1	8%	10µM*
C=C(C)COc1ccc2c(C)c(CC(=O)NCCc3ccc(S(N)(=O)=O)cc3)c(=O)oc2c1	3.5µM*	4µM*
Cc1ccccc1C(=O)NC12CC3CC(CC(C3)C1)C2	37%	21%
CCNc1oc(/C=C/c2cc(OC)c(OC)c(OC)c2)nc1C#N	14%	24%
Cc1nc2cc(-c3cccc(F)c3)nn2c(C)c1CCC(=O)Nc1ccc(CN2CCCC2)cc1	-17%	?
Cc1c(Oc2ccc(C#N)c(C#N)c2)cccc1Oc1ccc(C#N)c(C#N)c1	2.5µM*	2.2µM*
CCOc1ccccc1NC(=O)COc1ccccc1C(=O)c1cc(C#N)c(=O)n(C2CCCCC2)c1	1%	-1%
CCCn1nc(C(=O)N2CCC(C(=O)OC)CC2)c2ccccc2c1=O	-3%	-4%
Cc1ccc2c(ccc3ccccc32)n1	5%	133%
CC(C)c1ccc(NC(=O)c2ccc3c(c2)CCCN3S(C)(=O)=O)cc1	8.9µM*	?
O=C(Nc1ccc(Cl)cc1)c1nc2ccccc2nc1N1CCCC1	35%	14%
C=C(C)COc1ccc2c(C)c(CCC(=O)NCc3ccc(S(N)(=O)=O)cc3)c(=O)oc2c1	7.1µM*	4.5µM*
N#Cc1ccccc1NC(=O)CCc1ccsc1	42%	191%
Cc1c(C(=O)OC2CCCCCC2)[nH]c2c1C(=O)CC(c1ccccc1)C2 (configuration not stated)	-9%	-12%
Cc1ccc(Cl)cc1N1CCN(C(=O)C2CCN(c3nnc(-n4c(C)ccc4C)s3)CC2)CC1	?	10µM*
N#Cc1ccc(Oc2ccccc2Oc2ccc(C#N)c(C#N)c2)cc1C#N	15%	23%
O=C(Nc1ccccc1C(F)(F)F)c1cc2ccccn2n1	25%	145%
CC(COc1ccc(F)cc1)CN1CCC(C(O)(c2ccccc2)c2ccccc2)CC1 (configuration not stated)	-10%	-9%
CCCOc1ccc2ccccc2c1CN(C)C(=O)Cc1n[nH]c(=O)c2ccccc12	?	25µM*
Cc1ccc(S(=O)(=O)N2CCc3cc(C(=O)Nc4ccc(C(F)(F)F)cc4)ccc32)cc1	136%	2%
COc1cc(/C=C/C(=O)C2C(=O)C=C(C)OC2=O)cc(Cl)c1OC(F)F (configuration not stated)	0%	-11%
SMILES	FMDV RLuc	FMDV FLuc
CCCC(=O)Nc1nnc(SCc2cc(=O)c3ccc(C)cc3[nH]2)s1	2µM*	2.5µM*
COc1ccc(C)cc1NC(=O)Cn1c(=O)oc2cc(S(=O)(=O)N3CCCCCC3)ccc21	3%	-22%
FC(F)(F)c1cnc(SCc2csc(-c3ccccc3)n2)c(Cl)c1	6%	5%
COC(=O)Cc1c(C)c2ccc(OCC(=O)C(C)(C)C)c(C)c2oc1=O	28µM*	?
O=C(CN1C(=O)c2ccccc2S1(=O)=O)c1ccc(F)cc1	13%	11µM*
Cc1ccc(C(=O)COC(=O)c2cc(C)nc3c(C)cccc23)cc1	2%	1%
COc1cc(OC)c(NC(=O)CCc2c(C)nc3cc(-c4ccccc4OC)nn3c2C)cc1Cl	4%	-19%
COc1cccc(CNC(=O)c2nc(-c3ccccc3)oc2C)c1	11%	31%
Cc1cc(=O)c2ccccc2[se]1	6%	0%
COc1cc(OC)cc(-c2cc3nc(C)c(CCC(=O)Nc4ccccc4OC)c(C)n3n2)c1	-12%	3.2µM*
Cc1ccc(C)c(Nc2cc(C(=O)NCCCN(C)C3CCCCC3)c3ccccc3n2)c1	32µM*	-14%
C=CCOc1cccc(NC(=O)c2ccncc2)c1	11%	33%
CCOC(=O)c1ccc(Oc2c(C(F)(F)F)oc3cc(O)ccc3c2=O)cc1	25µM*	?
Cc1cccc(-n2nnnc2C2(N3CCCC3)CCCC2)c1	16%	-4%
COc1ccc(C)cc1NS(=O)(=O)c1ccc(-c2coc(C)n2)cc1	98%	?
CCOC(=O)c1oc2cc(OC(=O)c3ccc(OC)cc3)ccc2c(=O)c1-c1ccc(OC)cc1	-9%	-2%
Cc1cccc(-c2noc(-c3ccc(N4CCCC4)c([N+](=O)[O-])c3)n2)c1	7%	8.9µM*
CCCn1ccc2c(OCC(=O)NCc3ccc(C)cc3)cccc2c1=O	13%	-10%
Cc1ccc(C(=O)NCc2ccc(N3CCCC3)nc2)cc1F	-4%	12%
CCOC(=O)CS(=O)(=O)c1nc(-c2ccc(F)cc2)cc(C(F)(F)F)n1	28µM*	?
Cc1cccc(NC(=O)c2ccc3c(c2)NC(=O)CS3)c1	-3%	134%

Screening data from PubChem BioAssay.
